Measurements from PubChem BioAssay (NCATS).
“And” between values parts separate entries of the source, which are not always exact repeats. Equal values may be shown once. Records with an inconclusive call do not appear. The source made the active and inactive calls. Unless noted, calls come from the whole dose curve; as a rule, active = well fitted curve in the direction sought with a large enough effect; inconclusive = small, poorly fitted or top-dose-only effect, or another doubt; inactive = no such curve, though single readings can be large; an effect the other way counts as inactive or inconclusive.

Key:
[1] = biological target: Cellular tumor antigen p53 (Homo sapiens) (UniProt P04637); assay: Primary qHTS for small molecule compounds that upregulate eGFP-tagged delta133p53alpha (in N-terminal) cells. (AID 2060322); conditions: NCI-H358 eGFP-delta133p53alpha fluorescence, 24 h; activation: active compounds read high; note: nearly all actives have a fitted effect of over 75% in size; note: potency is the fitted concentration of half-maximal effect;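 for activation: cells pre-induced with doxycycline then dosed without doxycycline; series mostly up to about 56 µM; 0% = DMSO vehicle and 100% = reference activator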
Summary of the method: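 NCI-H358 cells pre-induced 24 h with 10 ng/ml doxycycline for eGFP-delta133p53alpha, plated dox-free and exposed 24 h at 37C to titrated compounds. Fixed, Hoechst-stained; gated GFP peak intensity by laser scanning cytometry, normalized to DMSO (0%) and 57.5 uM 5-azacytidine (100%).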

[2] = biological target: Aldehyde dehydrogenase, mitochondrial (Homo sapiens) (UniProt P05091); assay: qHTS for Inhibitors of the Aldehyde Dehydrogenase Family (ALDH2) Primary screen (AID 2061308);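 note: plate controls were vehicle for no effect and reference inhibitor for full effect; nearly all actives have a fitted effect of over 55% in size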
[3] = qHTS for Inhibitors of the Aldehyde Dehydrogenase Family (ALDH1A2, ALDH1A3, ALDH2, ALDH3A1) (AID 2061307); note: % is set by controls: 0 for no effect and ±100 for the full control effect; nearly all actives have a fitted effect of over 50% in size
[4] = biological target: Retinaldehyde dehydrogenase 3 (Homo sapiens) (UniProt P47895); assay: qHTS for Inhibitors of the Aldehyde Dehydrogenase Family (ALDH1A3) Confirmatory screens (AID 2061311); note: nearly all actives have a fitted effect of over 60% in size; for activity change, negative = inhibition: % is set by controls: 0 for no effect and ±100 for the full control effect
[5] = biological target: Retinal dehydrogenase 2 (Homo sapiens) (UniProt O94788); assay: qHTS for Inhibitors of the Aldehyde Dehydrogenase Family (ALDH1A2) Confirmation screens (AID 2061314); note: nearly all actives have a fitted effect of over 65% in size; note: potency is the fitted concentration of half-maximal effect
[6] = biological target: Retinaldehyde dehydrogenase 3 (Homo sapiens) (UniProt P47895); assay: qHTS for Inhibitors of the Aldehyde Dehydrogenase Family (ALDH1A3) Primary screen (AID 2061315); note: potency is the fitted concentration of half-maximal effect;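 for activity change, negative = inhibition: plate controls were DMSO vehicle for no effect and reference inhibitor for full effect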
[7] = biological target: Aldehyde dehydrogenase 1A1 (Homo sapiens) (UniProt P00352); assay: qHTS for Inhibitors of the Aldehyde Dehydrogenase Family (ALDH1A1) Confirmatory screens (AID 2061316); note: nearly all actives have a fitted effect of over 65% in size; for activity change, negative = inhibition: % is set by controls: 0 for no effect and ±100 for the full control effect
[8] = BET inhibitor-based combinations targeting novel dependencies in MECOM-rearranged (r) AML: OCI-AML3 cell line (AID 2202232); conditions: Potency: OCI-AML3 viability;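 note: series mostly up to about 46 µM; plate controls were DMSO vehicle wells for no effect and wells without cells for full effect; nearly all actives have a fitted effect of over 35% in size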
Summary of the method: (§1)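 Readout: CellTiter-Glo luminescence. Exposure: 48 h, 11 concentrations, 500 cells/well. Metric: AUC and within-line Z-AUC after DMSO/empty-well normalization.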

[9] = BET inhibitor-based combinations targeting novel dependencies in MECOM-rearranged (r) AML: MV-4-11 cell line (AID 2202233);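 note: plate controls were DMSO for no effect and blank wells for full effect; nearly all actives have a fitted effect of over 45% in size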
Summary of the method: (§2)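 Seeding density was 500 cells/well, and drug exposure lasted 48 hr under standard culture conditions. Read-out used CellTiter-Glo reagent with a 15 min room-temperature incubation before luminescence measurement; AUC and Z-AUC summarize the normalized responses.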

[10] = BET inhibitor-based combinations targeting novel dependencies in MECOM-rearranged (r) AML: HNT-34 cell line (AID 2202234);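 note: plate controls were vehicle wells for no effect and cell-free wells for full effect; nearly all actives have a fitted effect of over 35% in size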
Summary of the method: as §2

[11] = BET inhibitor-based combinations targeting novel dependencies in MECOM-rearranged (r) AML: UCSD-AML1 cell line (AID 2202235);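 note: series mostly up to about 46 µM; plate controls were DMSO vehicle wells for no effect and blank wells for full effect; nearly all actives have a fitted effect of over 40% in size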
Summary of the method: as §2

[12] = BET inhibitor-based combinations targeting novel dependencies in MECOM-rearranged (r) AML: AML-191 cell line (AID 2202236;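 note: plate controls were vehicle wells for no effect and wells without cells for full effect; nearly all actives have a fitted effect of over 35% in size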)
Summary of the method: as §1

[13] = BET inhibitor-based combinations targeting novel dependencies in MECOM-rearranged (r) AML: AML-194 cell line (AID 2202237;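 note: plate controls were vehicle wells for no effect and wells without cells for full effect; nearly all actives have a fitted effect of over 40% in size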)
Summary of the method: as §1

[14] = biological target: Aldehyde dehydrogenase, mitochondrial (Homo sapiens) (UniProt P05091); assay: qHTS for Inhibitors of the Aldehyde Dehydrogenase Family (ALDH2) Confirmatory screens (AID 2061303; active = well fitted inhibition curve with a large enough effect; title and protocol of this record describe different tests; note: % is set by controls: 0 for no effect and ±100 for the full control effect; nearly all actives have a fitted effect of over 45% in size)
[15] = biological target: Retinaldehyde dehydrogenase 3 (Homo sapiens) (UniProt P47895); assay: qHTS for Inhibitors of the Aldehyde Dehydrogenase Family (ALDH1A3) Validation screen (AID 2061312); note: % is set by controls: 0 for no effect and ±100 for the full control effect; nearly all actives have a fitted effect of over 45% in size

Cellular tumor antigen p53 (Homo sapiens), sequence (P04637 whole entry, looked up): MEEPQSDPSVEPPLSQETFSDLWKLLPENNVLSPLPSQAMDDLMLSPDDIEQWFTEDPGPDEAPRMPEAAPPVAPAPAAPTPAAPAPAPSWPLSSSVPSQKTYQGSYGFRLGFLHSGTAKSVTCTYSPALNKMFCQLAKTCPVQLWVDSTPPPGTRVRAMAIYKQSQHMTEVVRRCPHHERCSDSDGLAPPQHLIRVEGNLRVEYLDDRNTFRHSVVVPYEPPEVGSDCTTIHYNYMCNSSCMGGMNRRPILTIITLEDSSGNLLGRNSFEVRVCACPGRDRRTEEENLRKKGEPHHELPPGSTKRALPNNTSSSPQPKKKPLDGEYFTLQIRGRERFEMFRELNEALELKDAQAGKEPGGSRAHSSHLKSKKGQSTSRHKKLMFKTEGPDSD

COc1cc2c(cc1O)C1(C)CCC(O)C(C)(C)C1CC2=O (configuration not stated)
inactive: activation [1] -4.58% | Potency [2]

COC1=C[C@@H]2[C@@H]3Cc4ccc(OC)c(O)c4[C@]2(CCN3C)CC1=O
inactive: activation [1] 8.33% | Potency [3] | Potency [2] | Potency [4] | Potency [6] | Potency [7] | Potency [8] | Potency [9] | Potency [10] | Potency [11] | Potency [12] | Potency [13]
active: Potency [5] 7.12 µM

Cc1cc(C(=O)CN2CCCC2)c(C)n1-c1ccc(F)cc1
inactive: activation [1] 10% and -5.25% | Potency [14] | Potency [3] | Potency [2] | Potency [4] | Potency [15] | Potency [6]

CNC(=O)N1N=C(c2ccc(N)cc2)c2cc3c(cc2CC1C)OCO3 (configuration not stated)
inactive: activation [1] 34.7% | Potency [2] | Potency [15] | Potency [6]

C/C=C(/C)C1C=CC2CC(C)CC(C)C2C1/C(O)=C1\C(=O)NC(CC(C)(O)C(=O)O)C1=O (configuration not stated)
inactive: activation [1] -26% | Potency [2] | Potency [4] | Potency [6]

C=CCN1CC[C@]23c4c5ccc(O)c4O[C@H]2[C@@H](O)CC[C@@]3(O)[C@H]1C5
inactive: activation [1] 4.33% | Potency [2]

COc1ccc(CC2C(=O)NC(C)C(=O)N(C)C3Cc4ccc(cc4)Oc4cc(ccc4OC4OC(CO)C(O)C(O)C4O)CC(C(=O)NC(C)C(=O)NC(CCC(=O)O)C(=O)N2C)N(C)C3=O)cc1 (configuration not stated)
inactive: activation [1] 5.36% | Potency [2]

CCc1c(C(=O)C(N)=O)c2c(OCC(=O)OC)cccc2n1Cc1ccccc1
inactive: activation [1] -15.3% | Potency [2] | Potency [15] | Potency [6]

O=S(=O)(c1ccccc1F)N1CCOc2c(N3CCNCC3)cccc21
inactive: activation [1] 9.07% | Potency [14] | Potency [3] | Potency [2] | Potency [4] | Potency [5] | Potency [6] | Potency [7]

CC1CCCC(O)CCC/C=C/c2cc(O)cc(O)c2C(=O)O1 (configuration not stated)
inactive: activation [1] 28.2% | Potency [2]

C[C@H](NC(=O)Cc1cc(F)cc(F)c1)C(=O)N[C@@H]1N=C(c2ccccc2)c2ccccc2N(C)C1=O
inactive: activation [1] 21% | Potency [2] | Potency [15] | Potency [6]

C[C@@]1(C(=O)O)CC[C@]2(C)CC[C@]3(C)C4=CC(=O)c5cc(O)c(O)cc5[C@]4(C)CC[C@@]3(C)[C@@H]2C1
inactive: activation [1] -19.1% | Potency [14] | Potency [3] | Potency [2] | Potency [5] | Potency [7]
active: Potency [6] 4.47 µM

COc1cc2c(c(OC)c1OC)-c1ccc(SC)c(=O)cc1[C@@H](NC(C)=O)CC2
inactive: activation [1] 8.33% | Potency [2]

Cc1cccc(NC(=O)NC2N=C(c3ccccc3)c3ccccc3N(CC(=O)c3ccccc3C)C2=O)c1 (configuration not stated)
inactive: activation [1] -13.8% | Potency [2] | Potency [15] | Potency [6]

N#Cc1ccc(N2CCN(C(=O)COc3ccc4[nH]cc(CCN)c4c3)CC2)cc1
inactive: activation [1] -4.3% | Potency [14] | Potency [2] | Potency [15] | Potency [7]

CN(C(=O)CN1C(=O)COc2cc(Cl)c(Cl)cc21)[C@@H](CN1CCCC1)c1ccc(-c2cccc(C(N)=O)c2)cc1
active: Potency [1] 21.3 µM
inactive: Potency [2]

C#CC1(O)CCC2C3CCC4=CC(=O)CCC4=C3C=CC21C (configuration not stated)
inactive: activation [1] -16.3% | Potency [2]

CN(C(=O)C(c1ccccc1)c1ccccc1)[C@H](CN1CC[C@H](O)C1)c1ccccc1
inactive: activation [1] 14.8% | Potency [2] | Potency [15] | Potency [6]

CCCN1CCO[C@H]2c3cc(O)ccc3OC[C@@H]21
inactive: activation [1] 4.46% | Potency [2]

CN1CCCCC1Cn1cc(C(=O)c2cc([N+](=O)[O-])ccc2I)c2ccccc21 (configuration not stated)
inactive: activation [1] 23.9% | Potency [2] | Potency [15] | Potency [6]

CCCCCCn1c(=O)c(C(=O)Nc2ccc(C(=O)OCCC)cc2)c(O)c2ccccc21
inactive: activation [1] 4.3% | activity change, negative = inhibition [2] 11.3% [at 11.2 µM] | Potency [15] | activity change, negative = inhibition [6] 11.2% [at 11.2 µM]

COc1cc(CCNCc2ccccc2O)c(OC)cc1C#N
inactive: activation [1] -6.21% | Potency [2] | Potency [15] | Potency [6]

CN(C(=O)Cc1ccccc1)C(CN1CCCC1)c1ccccc1 (configuration not stated)
inactive: activation [1] -0.477% | Potency [2] | Potency [15] | Potency [6]

CN[C@H]1[C@H](O)[C@H](O[C@@H]2[C@@H](O)[C@H](O[C@H]3O[C@H]([C@H](C)O)[C@@H](O)[C@H](O)[C@H]3N)[C@@H](N)C[C@H]2N)OC[C@@]1(C)O
inactive: activation [1] -4.3% | Potency [2] | Potency [15] | Potency [6]

CN1C(=O)CN=C(c2ccccc2Cl)c2cc(Cl)ccc21
inactive: activation [1] -10% | Potency [2] | Potency [15] | Potency [6]

CCOC(=O)c1ccc(-c2ccc(OC(=O)N(C)Cc3cccc(-c4ccncc4)c3)cc2)cc1
inactive: activation [1] -12.9% | Potency [2] | Potency [15] | Potency [6]

CCc1nn(C)c(C(=O)NCc2ccc(Oc3ccc(C)cc3)cc2)c1Cl
inactive: activation [1] 1.43% | Potency [2] | Potency [15] | Potency [6]
